Screening data: PubChem BioAssay, several laboratories
M1 ag = M1 muscarinic receptor agonists, primary screen, CHO-M1 cells, Fluo-4 calcium, agonist mode. Fluo-4 calcium fluorescence; hits give high values. B-score at 10 µM. hit rate 3% among 64,000. AID 626, 2007;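 active = fluorescence rise, raw or as B-score row- and column-corrected plate score, outside the 99.7% band of its plate's samples, either direction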
WNV NS2B-NS3 inh = inhibitors of WNV NS2B-NS3 protease, primary screen, biochemical, fluorogenic substrate | Genome polyprotein (West Nile virus), P06935 | fluorogenic substrate Ex360/Em465; hits give low values | z-score (no concentration beside the values) | hit rate 0.18% among 65,000 | AID 577, 2007; in the data active = z-score below about -3
Target sequence (P06935 1371-1501 limits assumed): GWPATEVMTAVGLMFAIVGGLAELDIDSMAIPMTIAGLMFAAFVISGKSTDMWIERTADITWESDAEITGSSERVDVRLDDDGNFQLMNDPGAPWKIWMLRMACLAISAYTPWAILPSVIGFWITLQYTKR
Target sequence (P06935 1502-1679 limits assumed): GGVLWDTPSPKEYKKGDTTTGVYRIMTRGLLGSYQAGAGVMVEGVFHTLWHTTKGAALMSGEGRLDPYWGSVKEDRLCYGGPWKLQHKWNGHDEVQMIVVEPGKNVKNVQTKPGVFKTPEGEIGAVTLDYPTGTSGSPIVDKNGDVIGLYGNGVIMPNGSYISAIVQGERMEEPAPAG
M1 antagonist = antagonists of rat M1 muscarinic receptor. Muscarinic acetylcholine receptor M1 (Rattus norvegicus), P08482. CHO-M1 cells, Fluo-4 calcium, ACh EC80 antagonist mode; hits give low values. B-score at 10 µM. hit rate 3.4% among 64,000. AID 628, 2007;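 active = calcium fluorescence response, raw or row-and-column corrected B-score, differing from the plate sample mean either way at a set confidence level, mostly lower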
Htt clearance = clearance of mutant huntingtin inclusions, primary screen, imaging, HeLa Exon1htt(103Q)mCFP, confocal imaging; aggregate imaging; zero = plate's median compound well; inhibition, % at 1.5 µM; hit rate 0.42% among 47,000; AID 853, 2007;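 active = inhibition of aggregate fluorescence above about 70%, also judged a hit by eye on the cell image, limit read from the data, passing the limit was not always enough; inconclusive = no rule stated for this call; inactive = not judged a hit on image review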;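 also: cells exposed to compound for three days before fixation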
D1 mod = D1 CRE-luciferase signal change, two-sided – cell-based, HEK293 D1, dopamine EC30, D1 allosteric modulator project, primary screen. D(1A) dopamine receptor (Homo sapiens), P21728. AID 641, 2007. dopamine EC30 potentiation; actives deviate in either direction. hit rate 5.9% among 58,000. B-score at 10 µM;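 active = luminescence count or its row- and column-corrected plate score outside the 99.7% band of the plate's sample wells, on either side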
D1 PAM confirm = D1 receptor positive allosteric modulators, retest, confirmation, cell-based, HEK293 D1, CRE-luciferase, duplicate; shares compounds with D1 mod; dopamine EC30 potentiation; hits give high values; luminescence at 10 µM; hit rate 88% among 2,200;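 active = luminescence in either of two replicates above the same-plate mean plus 3 SD of the low-dose dopamine control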
D1 no dopamine = D1 receptor agonism without dopamine, confirmation, mechanism study for D1 allosteric modulator project, cell-based, HEK293 D1, CRE-luciferase, secondary assay 1; shares compounds with D1 mod; luminescence, no dopamine; hits give high values; luminescence at 10 µM; hit rate 0.8% among 1,900; in the data active = luminescence above about 3900
Isoprot counter = alters isoproterenol CRE-luciferase response in HEK293 cells; shares compounds with D1 mod; HEK293 D1 CRE-luciferase, isoproterenol EC30 counter-screen; calls only at 10 µM; AID 647; hit rate 63% among 2,200;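 active = luminescence in either replicate above plate mean of wells with a partly effective reference agonist dose plus 3 SD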;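 also: isoproterenol raises cAMP through native beta-adrenoceptor Gs so signal bypasses D1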
Starred values were filed as active, the others as inactive; i = inactive; ? = inconclusive; / = no result shown; + = active, no number. Compounds with a hit are over-represented: about 8.9% of the library has one in this group of screens.

SMILES	M1 ag	WNV NS2B-NS3 inh	M1 antagonist	Htt clearance	D1 mod	D1 PAM confirm	D1 no dopamine	Isoprot counter
O=C(OCCN1C(=O)c2ccccc2C1=O)c1cc(S(=O)(=O)N2CCOCC2)ccc1F	-0.84	-3.1*	0.032	/	12*	9428*	1532	+
Clc1ncnc2scc(-c3ccccc3)c12	/	/	/	-15	/	/	/	/
COC(=O)c1[nH]c2cccc(C)c2c1NC(=O)CN1CCN(C(=O)c2ccco2)CC1	0.41	-0.53	-1.3	7	-0.2	/	/	/
COc1ccc2c(Cl)c(-c3nnc(SCC(N)=O)n3C)sc2c1	-0.67	0.15	-1.6	13	0.028	/	/	/
O=C(CN1C2CCCC1CC(NC(=O)c1ccccc1)C2)Nc1nccs1 (stereo not given)	/	/	/	-62	/	/	/	/
COc1ccc(N/C=C2/CCCCC2=O)cc1	-1.5	0.35	-2.4	-23	2.8*	4708	1400	i
CCc1c(C)c2c(C)nn(-c3ccccc3)c2[nH]c1=O	1.6	-0.68	-0.0046	/	3.2*	7084*	1748	+
Cn1c(C(F)(F)F)nc2c(=O)oc3ccccc3c21	0.92	0.23	-0.19	10	1.3	/	/	/
CC(C#N)Sc1nc2ccccc2c(=O)n1-c1ccccc1 (stereo not given)	2.1	-0.89	-1	/	9.2*	22624*	1776	+
COc1ccc(NC(=O)c2cc3cc(OC)ccc3oc2=N)cc1	-0.34	-0.31	-0.19	/	0.49	/	/	/
CCN(CC)S(=O)(=O)c1ccc(NC(=O)Cn2c(=O)sc3ccccc32)cc1	-2.4	-2.1	0.055	/	-0.15	/	/	/
COC(=O)c1cc(-c2ccccc2)n[nH]1	-0.41	0.33	-0.27	/	0.41	/	/	/
COCCn1c(-c2ccco2)nc2nc3ccccc3nc21	-0.74	5	0.037	/	9.2*	16228*	1728	+
COc1ccc(NC(=O)c2sc(SC)nc2N)cc1	3.5	-0.51	0.21	/	15*	19600*	1536	+
CCOc1ccc(-c2n[nH]c(C)c2Oc2ccc(OC)cc2)c(O)c1	-0.005	-0.11	-0.68	0	0.22	/	/	/
O=C(NCC1CCCO1)C1CCC(CNS(=O)(=O)c2ccccc2)CC1 (stereo not given)	-1.1	-0.56	-0.99	-15	-0.44	/	/	/
CCOc1ccc(CCNS(=O)(=O)c2cnc[nH]2)cc1OCC	0.51	1.4	0.22	/	25*	24048*	/	+
CCCCNC(=O)C1CCCN1C(=O)Nc1cccc(OC)c1 (stereo not given)	-0.48	-0.62	0.58	42	30*	4704	1636	i
O=C(NCCCN1CCCC1=O)Nc1ccc(F)c(Cl)c1	/	/	/	-30	/	/	/	/
Nc1ccc(SC(F)(F)F)cc1C(=O)c1ccccc1	0.51	-0.32	-0.21	/	14*	13336*	1612	+
CCn1c(=O)c2ccccc2n2c(SCC(=O)NCc3cccs3)nnc12	0.95	1	0.43	/	4.7*	7672	1452	i
Cc1cc(C)c2c(n1)sc1c(N3CCN(CCO)CC3)ncnc12	-0.063	-0.69	0.35	/	7.2*	11076*	1676	+
Cc1cccc(Cn2c(N(C)Cc3ccccc3)nc3c2c(=O)[nH]c(=O)n3C)c1	0.23	-0.63	-1.4	/	8*	19408*	1708	+
CCn1c(Sc2nc(C)nc3scc(-c4cccs4)c23)n[nH]c1=O	2.3	-0.35	-0.16	-1	8.1*	15492*	1856	+
CCOc1ccc2ccccc2c1C(=O)Nc1cc(=O)n(C)c(=O)n1C	0.62	0.14	-0.34	/	0.061	/	/	/
SMILES	M1 ag	WNV NS2B-NS3 inh	M1 antagonist	Htt clearance	D1 mod	D1 PAM confirm	D1 no dopamine	Isoprot counter
COc1ccc(NC(=O)c2sc(SCc3ccccc3)nc2N)cc1	/	/	/	9	/	/	/	/
CCOc1ccc(Nc2oc(-c3ccco3)nc2C#N)cc1	0.4	2	1.4	/	4*	19668*	1436	+
COC(=O)c1cc(C)sc1NC(=O)c1cccnc1	0	-1.2	-0.96	28	5.4*	16836*	1548	+
C=C(C)CSc1nncn1/N=C/c1ccc(OC)cc1	-0.6	0.45	0.39	10	3.5	/	/	/
Cc1c(NC(=O)CSc2nnc3sc4ccccc4n23)c(=O)n(-c2ccccc2)n1C	0.44	0.33	-0.24	30	0.036	/	/	/
COC(=O)c1ccccc1NC(=O)c1ccc2c(c1)OCCO2	0.058	0.15	-0.4	-7	3.9*	11420*	1512	i
O=C(c1ccccc1)N(Cc1ccccc1)c1ccccn1	1.1	-1.3	-0.04	/	5.8*	9876*	/	i
CC(O)CCC(=O)NCCNC(=O)CCC(C)O (stereo not given)	-1.4	0.25	-1.6	/	0.26	/	/	/
COC(=O)c1ccccc1NC(=O)NCc1ccc2c(c1)OCO2	0.74	0.5	1.1	-57	1	/	/	/
O=C(c1cccs1)N(Cc1ccccn1)Cc1ccco1	0	0.92	-0.25	/	10*	13228*	1456	+
CCOC(=O)c1cn(-c2ccccc2)nc1-c1cccnc1	/	-0.36	/	/	23*	27848*	1528	+
COc1ccc(N2C(=O)CCC2=O)cc1	0.51	1.8	0.21	-3	0.55	/	/	/
Cc1ccc2oc3c(c(=O)c2c1)C(c1cccs1)N(CCCN(C)C)C3=O (stereo not given)	-0.074	-0.64	0.36	/	0.63	/	/	/
CCN1CCN(c2cc(C)c3cc(NC(=O)c4ccc(OC)c(OC)c4)ccc3n2)CC1	/	/	/	27	/	/	/	/
CC(=O)COc1ccc2c3c(c(=O)oc2c1)CCCC3	0.02	0.1	0.07	13	4.9*	9956*	1048	+
CCn1c2ccccc2c2cc(Nc3cc(C)nc4ncnn34)ccc21	2	0.22	-0.13	/	7.5*	11088*	1852	+
COc1ccc(OC)c(S(=O)(=O)N2CCC(C(=O)NCC3CCCO3)CC2)c1 (stereo not given)	0.33	1.4	0.22	-29	-1.4	/	/	/
COc1ccc(Cl)cc1NC(=O)c1cccnc1	0.28	-0.89	0.00031	-54	0.055	/	/	/
CCOC(=O)c1ccccc1NC(=O)c1cccs1	0.62	-0.89	0.16	28	7.2*	8864*	1480	+
CCOc1ccc(C2CC(c3cccc(C)c3)n3nc(N)nc3N2)cc1 (stereo not given)	0.23	-0.38	-0.99	/	5*	10456*	/	+
CCOc1ccc(C(=O)Nc2nncs2)cc1OCC	1.4	-0.23	-2	/	10*	18420*	1592	+
